Hits are enriched below; roughly 1.1% of the tested compounds scored in any of these assays.
VLA-4 inh = inhibition in a human VLA-4 binding assay; P13612; VLA-4 expressing cells, ligand binding flow cytometry; inhibition, % (about 7 µM as worked out from the volumes in the protocol); actives 0.2% (n = 330,000); AID 2557; in the data active = inhibition above about 50%
Pemphigus Ab inh = inhibitors of pemphigus antibody binding to human desmoglein-3 | P32926 | DSG3-coupled beads, scFv-anti-DSG3-GFP binding, flow cytometry; active compounds read low | binding (percent of control), % at 10 µM | actives 0.48% (n = 310,000) | AID 588358;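 active = binding more than 3 SD below its plate's average and above zero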;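 also: hits lower antibody fragment binding to DSG3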
Target sequence (P32926 whole entry, looked up, the tested form may be a part): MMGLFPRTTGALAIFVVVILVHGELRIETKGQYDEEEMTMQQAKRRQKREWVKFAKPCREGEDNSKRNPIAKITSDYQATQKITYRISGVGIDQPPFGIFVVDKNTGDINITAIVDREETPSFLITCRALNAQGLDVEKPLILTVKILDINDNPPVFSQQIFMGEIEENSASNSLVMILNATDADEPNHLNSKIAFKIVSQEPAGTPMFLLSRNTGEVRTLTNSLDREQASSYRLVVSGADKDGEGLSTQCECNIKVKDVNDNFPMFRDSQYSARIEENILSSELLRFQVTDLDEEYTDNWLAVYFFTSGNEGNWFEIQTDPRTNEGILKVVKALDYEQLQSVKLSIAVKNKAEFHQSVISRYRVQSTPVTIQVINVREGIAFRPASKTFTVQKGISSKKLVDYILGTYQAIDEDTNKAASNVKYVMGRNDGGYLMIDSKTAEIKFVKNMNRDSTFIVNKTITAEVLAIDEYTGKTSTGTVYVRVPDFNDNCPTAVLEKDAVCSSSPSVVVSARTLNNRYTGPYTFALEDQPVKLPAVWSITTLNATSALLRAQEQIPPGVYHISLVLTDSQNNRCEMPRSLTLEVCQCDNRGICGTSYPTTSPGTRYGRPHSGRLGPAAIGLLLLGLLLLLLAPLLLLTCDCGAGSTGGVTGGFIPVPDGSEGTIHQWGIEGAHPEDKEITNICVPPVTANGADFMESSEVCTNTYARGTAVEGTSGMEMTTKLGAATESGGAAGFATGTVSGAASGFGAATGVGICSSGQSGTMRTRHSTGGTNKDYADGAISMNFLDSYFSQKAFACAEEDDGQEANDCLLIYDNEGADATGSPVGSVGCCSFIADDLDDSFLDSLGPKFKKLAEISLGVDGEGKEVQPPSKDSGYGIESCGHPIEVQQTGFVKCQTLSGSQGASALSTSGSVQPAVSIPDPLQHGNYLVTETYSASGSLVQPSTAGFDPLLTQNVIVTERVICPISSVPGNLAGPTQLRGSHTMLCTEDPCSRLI
AI-2 QS mod = modulators of Vibrio harveyi AI-2 quorum sensing system | Vibrio harveyi JMH597 AI-2 luminescence/OD600 ratio, 9 h; active compounds read low; strain lacks LuxN and CqsS sensors; 0 = neutral-control median | activity change, % at 7.5 µM | actives 0.4% (n = 300,000) | AID 2094; in the data active = activity change below about -75%, passing the limit was not always enough;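 also: luminescence divided by OD600 gain over 9 h not by final OD600 alone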
NTR1 ag = agonists of human neurotensin receptor NTR1; activation, % at 20 µM; NTR1-U2OS beta-arrestin-GFP spot imaging, agonist mode; actives 0.17% (n = 330,000); P30989; AID 493036;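 active = activation at or above 40% of the spot to cytoplasm intensity ratio, with at least 20 cells analyzed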
VLA-4 allo CP = human VLA-4 allosteric modulation in cherry picked compounds; shares compounds with VLA-4 inh; U937 cells, HUTS-21 LIBS mAb binding, flow cytometry; LDV ligand present at threefold Kd; inhibition, % at 6.7 µM; actives 2% (n = 1,300); AID 2813; in the data active = inhibition above about 40%
Of the large screens only hits and unclear results are named; the others gave an inactive call (follow-up assays come after a bar, where shown); ! = not confirmed by another sample.

CC(=O)Nc1ccc(N2C(=O)CC(N3CC(C)OC(C)C3)C2=O)cc1 (stereo unspecified)	none | VLA-4 allo CP inactive
COc1ccc(C2/C=C\CN3CCC[C@H]3C(=O)N2Cc2ccc(F)cc2)cc1 (stereo partly specified)	none (no result: VLA-4 inh, AI-2 QS mod)
O=C1CC(c2ccccc2)C(C(=O)Nc2ccccc2F)N1 (stereo unspecified)	none
Cc1cc(C)c(S(=O)(=O)c2ccccc2Cl)c(Cl)n1	none (no result: Pemphigus Ab inh)
Fc1c(F)c(F)c(SCn2cc(Br)cn2)c(F)c1F	none (no result: AI-2 QS mod)
Cc1cc(Cl)nc(-n2nc(C)cc2C)n1	none | VLA-4 allo CP inactive
O=C(OCC(=O)c1ccccc1Cl)C1=NN(c2ccccc2)C(=O)CC1	none (no result: AI-2 QS mod)
O=C(Nc1ccccc1)Nc1cccc2cccnc12	VLA-4 inh 69 | VLA-4 allo CP inactive
CCCCn1cc(C(C)(C)C)c(C#N)c1NC(C)=O	VLA-4 inh 50 | VLA-4 allo CP inactive
Cc1cc(C(=O)Nc2ccc(F)c(Cl)c2)on1	none
O=C(CCSc1nnc(-c2ccncc2)o1)Nc1cccc(Cl)c1	none
CN(C(=O)c1cccc(NC(=O)Cc2ccc(NC(=O)C3CCN(C(=O)C4CCC4)CC3)cc2)c1)C1CCC1	none (no result: VLA-4 inh, AI-2 QS mod, NTR1 ag)
Cc1ccc(Sc2ccc(NC(=O)CCN3C(=O)NC4(CCCC4)C3=O)cc2)c(C)c1	none (no result: AI-2 QS mod)
O=C(c1cc(-c2cccnc2)nc2ccc(Br)cc12)N1CCN(c2ncccn2)CC1	none | VLA-4 allo CP inactive
Cc1cc(=O)oc2c3c(cc(OCC(=O)NC(Cc4ccc(Cl)cc4)C(=O)O)c12)OC(C)(C)CC3 (stereo unspecified)	none | VLA-4 allo CP inactive
CCOC(=O)N1CCN(S(=O)(=O)N2CCCC(C(=O)NCc3ccccc3OCC)C2)CC1 (stereo unspecified)	none (no result: VLA-4 inh, AI-2 QS mod, NTR1 ag)
O=C1C2N=NN(CC(=O)N3N=C(c4ccccc4)CC3c3ccc([N+](=O)[O-])cc3)C2C(=O)N1c1ccccc1 (stereo unspecified)	none (no result: Pemphigus Ab inh)
CCN1/C(=C/C=C/C=C/c2sc3ccccc3[n+]2CC)Sc2ccccc21	AI-2 QS mod inconclusive (no result: Pemphigus Ab inh)
CC(=O)Nc1ccc(S(=O)(=O)NCCC(=O)N2CCC(Cc3ccccc3)CC2)cc1	none (no result: Pemphigus Ab inh, AI-2 QS mod)
CCCn1cc(CN2CCC(n3nccc3NC(=O)c3ccc4c(c3)OCO4)CC2)c(C)n1	none (no result: Pemphigus Ab inh)
Cc1cccc(N(CC(=O)Nc2c(C)n(C)n(-c3ccccc3)c2=O)S(C)(=O)=O)c1	none | VLA-4 allo CP inactive
O=C(Nc1ccccc1)C1=C[C@@H](c2coc3ccccc3c2=O)C[C@@H](OCCCCO)O1	none
O=C(NC(Cc1ccccc1)C(=O)O)c1cccnc1Cl (stereo unspecified)	none
COc1ccc(CNC(=O)CN(C)S(=O)(=O)c2ccccc2)cc1	VLA-4 inh 52 | VLA-4 allo CP inactive
Fc1ccc(NCc2ccccc2F)cc1Cl	VLA-4 inh 50 | VLA-4 allo CP inactive
CCc1cc(C(=O)O)c(NC(=O)C(c2ccccc2)c2ccccc2)s1	VLA-4 inh 90 | VLA-4 allo CP inactive
O=C(OCc1cncs1)c1ccccc1Cl	none
O=C(NCCN1CCOCC1)c1ccc2c(c1)N(Cc1ccccc1F)C(=O)c1ccccc1S2(=O)=O	none
O=C(CCC(=O)N1CCc2ccccc2C1)NCCc1ccc(Cl)cc1	none
Cn1nnc2cc(NC(=O)Nc3ccccc3F)ccc21	none (no result: VLA-4 inh, AI-2 QS mod, NTR1 ag)
Fc1ccccc1CNc1ccc(Cl)cc1	none
Cc1cc(C(=O)NNC(=S)NCc2ccco2)nn1C	none
O=S(=O)(c1cccc(F)c1)N1CCN(c2nc(-c3cccnc3)nc3ccccc23)CC1	none (no result: Pemphigus Ab inh, AI-2 QS mod)
O=C(N/N=C/c1cccnc1)c1ccccc1Cl	none
CCc1cc(=O)oc2cc(OS(C)(=O)=O)ccc12	none
O=C(CSc1nnc(NC2CC2)s1)NN1C(=O)NC2(CCCCC2)C1=O	none (no result: AI-2 QS mod)
CC(C)(C)N(NC(=O)Nc1ccccc1)C(=O)c1ccccc1Cl	VLA-4 inh 94 | VLA-4 allo CP inactive
CC(CCc1ccco1)NC(=O)Cn1ncc2c1-c1ccccc1OC2 (stereo unspecified)	VLA-4 inh 57 | VLA-4 allo CP inactive
CCCc1ccc(OCCNC(C)=O)cc1	none
COc1ccc(CCNC(=O)c2ccc3nc(N4CCCCC4)sc3c2)cc1OC	none | VLA-4 allo CP inactive
CC1(c2ccncc2)Nc2ccccc2-c2nc3ccccc3n21 (stereo unspecified)	VLA-4 inh 51 | VLA-4 allo CP inactive
Cc1cc(=O)[nH]c(-n2nc(C)cc2C)n1	VLA-4 inh 94 | VLA-4 allo CP inactive
Cc1ccc(N(CC2=NCCN2)c2cccc(O)c2)cc1	VLA-4 inh 55! | VLA-4 allo CP inactive
COc1ccccc1-c1cc(C(F)(F)F)nc(S(=O)(=O)CCCC(=O)N2CCCCC2C)n1 (stereo unspecified)	VLA-4 inh 50 | VLA-4 allo CP inactive
Cc1ccc(C(=O)NC(=S)NCc2cccnc2)cc1C	VLA-4 inh 55 | VLA-4 allo CP inactive
O=C1CCCN2N=C(SCC(=O)N3CCCCC3)SC2=N1	none
Nc1cccc(S(=O)(=O)Nc2ccc(Br)cc2)c1	none
COc1ccc([C@H]2N[C@]3(CCCN(Cc4ccco4)C3=O)[C@H]3C(=O)N(Cc4ccccc4)C(=O)[C@@H]23)cc1	none (no result: VLA-4 inh, AI-2 QS mod, NTR1 ag)
O=C(O)Cc1ccc(NS(=O)(=O)c2ccccc2Cl)cc1	none | VLA-4 allo CP inactive
Cc1cc(C)n(-c2nc(Nc3ccccc3)nc(-n3nc(C)cc3C)n2)n1	none
O=C(c1cc(-c2ccncc2)nc2ccccc12)N1CCN(c2ncccn2)CC1	none (no result: AI-2 QS mod) | VLA-4 allo CP inactive
CCOC(=O)COc1ccc2c(c1)C(=O)CC1(CCN(C(C)=O)CC1)O2	none
Cc1nc(SCCc2nc3ccccc3[nH]2)c2oc3ccccc3c2n1	none (no result: AI-2 QS mod)
Cc1cc(=O)oc2c3c(cc(OCC(=O)N[C@@H](C)C(=O)O)c12)OC(C)(C)CC3	none
Cc1ccc(C(=O)CCC(=O)Nc2ccccc2F)cc1	AI-2 QS mod inconclusive
CC(=O)Nc1ccc(NC(=O)c2cc(S(=O)(=O)N3CCCCC3)ccc2N2CCOCC2)cc1	none (no result: VLA-4 inh, AI-2 QS mod, NTR1 ag) | VLA-4 allo CP inactive
CC(C)=N/N=C(/c1ccc([N+](=O)[O-])cc1)C12CN3CN(CN(C3)C1)C2	none | VLA-4 allo CP inactive
CCOC(=O)N1CCN(C(=O)COC(=O)c2cc(C)ccc2C)CC1	none (no result: AI-2 QS mod)
O=C(CNCCO)N1N=C(c2cccs2)CC1c1cccs1 (stereo unspecified)	none
O=C(NCCc1ccc(Cl)cc1)c1ccc2nc(N3CCOCC3)sc2c1	none | VLA-4 allo CP inactive
NC(=O)c1ccc(NC(=O)c2cc(S(=O)(=O)N3CCCCC3)ccc2N2CCOCC2)cc1	none (no result: AI-2 QS mod)
O=C1CCC(c2ccc3c(c2)CCC3)=NN1	VLA-4 inh 53 | VLA-4 allo CP inactive
